The results in this text go back to PubChem BioAssay (Tox21).

Each structure is given as a SMILES string. “And” between values parts separate entries of the source, which are not always exact repeats. Equal values may be shown once. Results filed as inconclusive are left out. The source holds several records for some structures; these can differ, active in one and inactive in another. The source made the active and inactive calls. Unless noted, calls come from the whole dose curve; as a rule, active = well fitted curve in the direction sought with a large enough effect in the repeat runs; inconclusive = weak or mixed curves; inactive = no such curve, though single readings can be large; an effect the other way counts as inactive or inconclusive.

A short description of assay [1]: qHTS assay to identify small molecule antagonists of the sonic hedgehog signaling (Shh) pathway (AID 1259369; calls by dose curve; note: nearly all actives have a fitted effect of over 45% in size; note: potency is the fitted concentration of half-maximal effect). Summed up:
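3T3Gli1-Luc, conditioned-medium-stimulated, 24hr cpd, 37C/5% CO2; Gli1-driven firefly Luc luminescence after 30min RT with luciferase reagent. Cells plated 4hr before cpd.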

Assay [2] concerns the target Estrogen receptor beta (Homo sapiens) (UniProt Q92731). Nature of the assay: qHTS assay to identify small molecule agonists of the estrogen receptor beta (ER-beta) signaling pathway (AID 1259377; active = well fitted activation curve with a large enough effect in the signal ratio in the repeat runs, not every such curve was filed as active; the % refers to the signal ratio). In short, it runs like this: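 Beta-lactamase reporter readout: fluorescence of LiveBLAzer B/G FRET substrate after 2 h at room temperature, following 16 h compound treatment of ER-beta-UAS-bla HEK293T cells at 37C in 2% charcoal-stripped FBS medium.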
A general note: qHTS replaces the single test concentration by a dilution series.

For assay [3] the target is unchanged. Nature of the assay: qHTS assay to identify small molecule antagonists of the estrogen receptor beta (ER-beta) signaling pathway (AID 1259378; active = well fitted inhibition curve with a large enough effect in the signal ratio in the repeat runs, not every such curve was filed as active; the % refers to the signal ratio). Summed up:
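Antagonist mode: compounds added to beta-lactamase reporter HEK293T ER-beta-UAS cells stimulated with E2 (1nM final), 16 hr at 37C. LiveBLAzer B/G FRET substrate, 2 hours room temperature, fluorescence read-out.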

Assay [4] can be described thus: qHTS assay to identify small molecule agonists of the androgen receptor (AR) signaling pathway in the presence of an antagonist - cell viability counter screen (AID 1259379).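 Note: MDA-kb2 human breast cancer cells carrying an MMTV luciferase reporter; series mostly up to about 92 µM; nearly all actives have a fitted effect of over 25% in size.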 In short, it runs like this:
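Cells: MDA-kb2 (MMTV-luc, AR and GR elements), 3,000/well, 5 hr settle. Added: nilutamide 3.0uM final, then compounds (15 conc.). Incubation: 16 hr, 37C, no CO2. Read-out: CellTiter-Fluor, 1 hr, fluorescence.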

The nature of assay [5]: qHTS assay to identify small molecule agonists of the estrogen receptor beta (ER-beta) signaling pathway - cell viability counter screen (AID 1259380). Note: nearly all actives have a fitted effect of over 30% in size. Note: potency is the fitted concentration of half-maximal effect. Summed up: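 HEK293T ER-beta-UAS-bla; 2% CS-FBS; 6 hr pre-plate, 16 hr cpd at 37C/5% CO2; LiveBLAzer read first, then CellTiter-Glo 30 min RT, luminescence.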
Assay [6] is described as follows: qHTS assay to identify small molecule antagonists of the estrogen receptor beta (ER-beta) signaling pathway - cell viability counter screen (AID 1259382).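 Note: HEK293T cells carrying ER-beta-UAS-bla reporter stimulated with estradiol; series mostly up to about 92 µM; nearly all actives have a fitted effect of over 55% in size.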 In short, it runs like this: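 Cells: ER-beta-UAS-bla HEK293T, 2,000/well, 2% CS-FBS, 6 hr settle. Cpd + E2 (1nM final), 16 hr, 37C/5% CO2. Bla FRET substrate 2 hr RT, then CellTiter-Glo 30 min RT, luminescence.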

Assay [7] has as its target Estrogen receptor (Homo sapiens) (UniProt P03372). The assay can be described thus: qHTS assay to identify small molecule agonists of the estrogen receptor alpha (ER-alpha) signaling pathway in the presence of an antagonist (AID 1259383; calls by dose curve; note: top concentration of the series differs between compounds; nearly all actives have a fitted effect of over 15% in size). In short, it runs like this:
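VM7Luc4E2, endog. ER-alpha + 4×ERE-luc; charcoal-stripped FBS, phenol red-free, 5 d; 24hr plating; +10.0nM ICI-182,780 (final); cpds 15 conc, 22hr, 37C/5% CO2; ONE-Glo luminescence.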

Assay [8] can be described thus: qHTS assay to identify small molecule agonists or antagonists of the thyroid stimulating hormone receptor (TSHR) signaling pathway - wild type cell line counter screen (AID 1259384; calls by dose curve). In short, it runs like this: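 Counter screen in untransfected Hek293: compounds (15-point titration, triplicate) plus phosphodiesterase inhibitor Ro20-1724 added after 18 h plating; 30 min RT. Intracellular cAMP via competitive d2/cryptate immunoassay, 1 h incubation.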

The target of assay [9] is Thyrotropin receptor (Homo sapiens) (UniProt P16473). Nature of the assay: qHTS assay to identify small molecule antagonists of the thyroid stimulating hormone receptor (TSHR) signaling pathway (AID 1259385; calls by dose curve; note: nearly all actives have a fitted effect of over 20% in size). In short, it runs like this: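 Antagonist mode: compound-treated TSHR-expressing HEK293 cells were stimulated with 1.5 ng/mL TSH (final) in presence of Ro20-1724 for 30 min at RT. HTRF cAMP detection after 1 h; each compound tested at 15 concentrations, triplicate.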

Assay [10] can be described thus: qHTS assay to identify small molecule agonists of the estrogen receptor alpha (ER-alpha) signaling pathway in the presence of an antagonist - cell viability counter screen (AID 1259386).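 Note: series mostly up to about 92 µM; cells exposed to compounds for 22 h at 37 °C before the viability read; nearly all actives have a fitted effect of over 30% in size.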 In short, it runs like this:
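VM7Luc4E2, stripped-serum pre-culture 5 d; 24hr plating; +ICI-182,780 10.0nM final; cpds 15 conc, 22hr, 37C/5% CO2; CellTiter-Fluor added at 21hr, fluorescence 1hr later.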

Assay [11] addresses Progesterone receptor (Homo sapiens) (UniProt P06401). Nature of the assay: qHTS assay to identify small molecule agonists of the progesterone receptor (PR) signaling pathway (AID 1346784; calls by dose curve; note: nearly all actives have a fitted effect of over 30% in size). Summed up: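 HEK 293T PR-UAS-bla reporter cells, 2% charcoal-stripped FBS; 6 hr settle at 37C/5% CO2, compound (DMSO) 16 hr, LiveBLAzer B/G FRET substrate 2 hr RT, fluorescence intensity read.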

For assay [12] the target is unchanged. The assay can be described thus: qHTS assay to identify small molecule antagonists of the progesterone receptor (PR) signaling pathway (AID 1346795; active = well fitted inhibition curve with a large enough effect in the signal ratio in the repeat runs, not every such curve was filed as active; the % refers to the signal ratio). Summed up:
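Beta-lactamase reporter, HEK293T PR-UAS-bla line; 2% charcoal-stripped FBS; 6 hr pre-incubation, 37C/5% CO2. Compound + R5020 1 nM final, 16 hr. LiveBLAzer B/G FRET substrate, 2 hr RT; fluorescence intensity read.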

Assay [13] can be described thus: qHTS assay to identify small molecule antagonists of the progesterone receptor (PR) signaling pathway - cell viability counter screen (AID 1346798). Note: series mostly up to about 92 µM; nearly all actives have a fitted effect of over 50% in size. Summed up: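 Luminescence readout (CellTiter-Glo, 30 min, RT) of viability in PR-UAS-bla HEK293T cells exposed to compound and R5020 agonist for 16 hr at 37C, 5% CO2; run in the same wells as the beta-lactamase reporter read.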

Assay [14] in a line: qHTS assay to identify small molecule agonists of the progesterone receptor (PR) signaling pathway - cell viability counter screen (AID 1346799; calls by dose curve; note: nearly all actives have a fitted effect of over 45% in size). Summed up: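 HEK293T PR-UAS-bla, 3,000 cells/well, 2% charcoal-stripped FBS; 6 h settle, compound 16 h at 37C/5% CO2; LiveBLAzer 2 h RT, then CellTiter-Glo 30 min RT, luminescence read.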
Assay [15] in a line: qHTS assay to identify small molecule antagonists of the TGF-beta/Smad signaling pathway - cell viability counter screen (AID 1346824). Note: nearly all actives have a fitted effect of over 50% in size. Summed up:
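Cytotoxicity counter-screen run in the same wells as the beta-lactamase Smad reporter read: CellTiter-Glo luminescence after 30 min at room temperature. HEK 293T SBE-bla cells had 5 hr compound exposure at 37 C with TGF-beta1 (0.25 ng/mL stock).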

A short description of assay [16]: qHTS assay to identify small molecule agonists of the TGF-beta/Smad signaling pathway - cell viability counter screen (AID 1346829). Note: top concentration of the series differs between compounds; nearly all actives have a fitted effect of over 45% in size. In short, it runs like this: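 After overnight seating at 37 C and 5% CO2, reporter cells got compounds for 5 hr and FRET substrate for 2 hr; cell viability then came from CellTiter-Glo luminescence.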
Assay [17] is described as follows: qHTS assay to identify small molecule agonists of the TGF-beta/Smad signaling pathway (AID 1346859; active = well fitted activation curve with a large enough effect in the signal ratio in the repeat runs, not every such curve was filed as active; the % refers to the signal ratio; note: series mostly up to about 77 µM). Summed up:
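Read-out: fluorescence at 460 and 530 nm (405 nm excitation) after a 2 hr room-temperature incubation with beta-lactamase FRET substrate. SBE-bla HEK 293T cells had been treated with test compounds for 5 hr at 37 C.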

For assay [18], the target named is Thyrotropin-releasing hormone receptor (Homo sapiens) (UniProt P34981). The assay can be described thus: qHTS assay to identify small molecule antagonists of the thyrotropin-releasing hormone receptor (TRHR) signaling pathway (AID 1346877; active = well fitted inhibition curve with a large enough effect in the repeat runs, not every such curve was filed as active; note: series mostly up to about 51 µM). Summed up:
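Intracellular calcium fluorescence, read kinetically every second over 3 min, reports TRH-evoked signalling in HEK293 cells carrying TRHR. Test compounds were added 5 min ahead of a 1 nM TRH challenge.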

For assay [19] the target is unchanged. The assay can be described thus: qHTS assay to identify small molecule agonists of the thyrotropin-releasing hormone receptor (TRHR) signaling pathway (AID 1346891; calls by dose curve;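 note: HEK293 cells expressing TRHR with calcium dye readout; series mostly up to about 58 µM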). In short, it runs like this:
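HEK293/TRHR cells, 1500 per well, 18 h 37 °C; Ca dye 2 h 37 °C; pin-tool compound addition (agonist mode); kinetic fluorescence 3 min, 1 s reads; 15 concentrations, triplicate.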

Chain of Estrogen receptor (Homo sapiens) (P03372 whole entry, looked up): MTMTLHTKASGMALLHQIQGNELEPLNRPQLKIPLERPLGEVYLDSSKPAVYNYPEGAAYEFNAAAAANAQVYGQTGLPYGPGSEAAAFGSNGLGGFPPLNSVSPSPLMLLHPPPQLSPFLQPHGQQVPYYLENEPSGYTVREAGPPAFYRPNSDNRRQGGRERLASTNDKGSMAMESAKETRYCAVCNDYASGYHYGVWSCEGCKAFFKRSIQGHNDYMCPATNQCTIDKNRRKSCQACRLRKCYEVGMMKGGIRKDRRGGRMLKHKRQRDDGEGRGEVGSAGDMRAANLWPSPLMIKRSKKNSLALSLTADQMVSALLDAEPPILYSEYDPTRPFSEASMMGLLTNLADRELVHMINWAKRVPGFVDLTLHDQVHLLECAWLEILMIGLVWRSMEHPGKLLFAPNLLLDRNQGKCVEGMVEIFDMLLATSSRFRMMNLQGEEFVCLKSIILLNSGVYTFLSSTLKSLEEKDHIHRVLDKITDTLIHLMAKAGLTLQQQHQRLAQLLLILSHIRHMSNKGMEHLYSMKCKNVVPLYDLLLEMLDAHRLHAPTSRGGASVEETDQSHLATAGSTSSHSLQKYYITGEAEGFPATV
Chain of Thyrotropin-releasing hormone receptor (Homo sapiens) (P34981 whole entry, looked up): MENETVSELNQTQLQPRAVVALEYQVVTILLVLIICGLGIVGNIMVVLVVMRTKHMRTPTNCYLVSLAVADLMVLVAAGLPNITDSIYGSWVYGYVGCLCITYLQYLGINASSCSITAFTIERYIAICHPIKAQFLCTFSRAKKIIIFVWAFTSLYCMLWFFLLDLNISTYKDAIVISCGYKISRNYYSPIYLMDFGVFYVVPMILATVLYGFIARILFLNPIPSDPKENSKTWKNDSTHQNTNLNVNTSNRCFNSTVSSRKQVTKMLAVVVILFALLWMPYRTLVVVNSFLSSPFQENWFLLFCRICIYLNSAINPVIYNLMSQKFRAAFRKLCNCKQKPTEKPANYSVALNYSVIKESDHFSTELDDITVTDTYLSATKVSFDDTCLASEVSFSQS
Chain of Thyrotropin receptor (Homo sapiens) (P16473 whole entry, looked up): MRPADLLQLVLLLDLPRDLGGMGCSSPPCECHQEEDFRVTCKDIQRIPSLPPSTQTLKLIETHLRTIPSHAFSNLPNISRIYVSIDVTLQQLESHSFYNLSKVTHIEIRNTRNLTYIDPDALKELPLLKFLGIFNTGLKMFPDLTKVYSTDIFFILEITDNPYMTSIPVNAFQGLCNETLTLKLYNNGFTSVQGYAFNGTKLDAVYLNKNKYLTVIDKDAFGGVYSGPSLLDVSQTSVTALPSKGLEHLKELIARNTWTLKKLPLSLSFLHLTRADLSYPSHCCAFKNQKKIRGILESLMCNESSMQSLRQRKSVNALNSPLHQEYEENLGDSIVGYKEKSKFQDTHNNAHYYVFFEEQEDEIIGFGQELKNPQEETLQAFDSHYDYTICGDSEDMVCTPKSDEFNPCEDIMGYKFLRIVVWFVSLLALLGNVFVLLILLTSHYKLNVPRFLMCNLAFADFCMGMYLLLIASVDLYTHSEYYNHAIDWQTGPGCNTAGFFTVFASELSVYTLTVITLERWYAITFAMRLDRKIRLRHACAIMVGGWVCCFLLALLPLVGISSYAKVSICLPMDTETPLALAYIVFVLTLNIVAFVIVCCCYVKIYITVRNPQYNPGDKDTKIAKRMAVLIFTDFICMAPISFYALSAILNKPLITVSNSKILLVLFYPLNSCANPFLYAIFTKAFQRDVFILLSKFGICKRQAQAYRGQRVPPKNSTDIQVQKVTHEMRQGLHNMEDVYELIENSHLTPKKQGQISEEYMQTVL
Chain of Progesterone receptor (Homo sapiens) (P06401 whole entry, looked up): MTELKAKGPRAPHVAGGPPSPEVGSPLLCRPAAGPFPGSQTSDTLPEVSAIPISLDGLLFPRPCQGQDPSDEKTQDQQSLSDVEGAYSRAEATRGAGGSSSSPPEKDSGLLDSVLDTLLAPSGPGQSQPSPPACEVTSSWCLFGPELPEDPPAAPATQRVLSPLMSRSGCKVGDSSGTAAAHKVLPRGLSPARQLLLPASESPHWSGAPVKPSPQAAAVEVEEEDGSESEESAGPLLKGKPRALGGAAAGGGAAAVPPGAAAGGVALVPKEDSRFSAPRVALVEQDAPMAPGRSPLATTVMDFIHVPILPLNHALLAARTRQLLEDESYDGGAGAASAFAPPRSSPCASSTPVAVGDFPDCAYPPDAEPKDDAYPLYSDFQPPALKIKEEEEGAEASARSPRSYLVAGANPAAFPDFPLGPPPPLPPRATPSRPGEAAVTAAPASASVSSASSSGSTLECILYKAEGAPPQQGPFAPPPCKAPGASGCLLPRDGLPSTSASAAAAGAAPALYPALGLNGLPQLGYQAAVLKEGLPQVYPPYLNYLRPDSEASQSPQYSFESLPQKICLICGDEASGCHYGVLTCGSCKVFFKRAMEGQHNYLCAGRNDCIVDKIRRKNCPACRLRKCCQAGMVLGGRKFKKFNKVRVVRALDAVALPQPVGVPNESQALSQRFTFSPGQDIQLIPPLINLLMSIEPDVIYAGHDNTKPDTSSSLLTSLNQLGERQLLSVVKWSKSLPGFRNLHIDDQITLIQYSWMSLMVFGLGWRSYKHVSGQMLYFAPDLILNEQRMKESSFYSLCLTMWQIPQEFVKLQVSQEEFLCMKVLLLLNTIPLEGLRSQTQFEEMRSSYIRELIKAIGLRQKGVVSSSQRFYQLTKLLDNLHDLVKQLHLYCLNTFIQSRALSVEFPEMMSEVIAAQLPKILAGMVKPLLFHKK
Chain of Estrogen receptor beta (Homo sapiens) (Q92731 whole entry, looked up): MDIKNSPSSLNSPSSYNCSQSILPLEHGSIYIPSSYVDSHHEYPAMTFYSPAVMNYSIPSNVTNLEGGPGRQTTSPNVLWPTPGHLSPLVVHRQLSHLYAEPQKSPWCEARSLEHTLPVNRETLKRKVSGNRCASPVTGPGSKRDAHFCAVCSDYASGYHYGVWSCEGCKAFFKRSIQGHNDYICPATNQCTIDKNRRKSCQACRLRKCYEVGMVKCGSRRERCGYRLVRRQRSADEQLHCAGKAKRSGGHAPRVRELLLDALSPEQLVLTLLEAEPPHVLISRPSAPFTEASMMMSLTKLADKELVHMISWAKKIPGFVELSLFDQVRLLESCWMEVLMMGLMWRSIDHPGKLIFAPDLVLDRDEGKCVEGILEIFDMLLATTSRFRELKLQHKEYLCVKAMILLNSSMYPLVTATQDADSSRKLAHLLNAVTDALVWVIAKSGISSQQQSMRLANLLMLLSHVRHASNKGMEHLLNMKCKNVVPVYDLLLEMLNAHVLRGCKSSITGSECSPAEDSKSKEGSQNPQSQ

In the case of `CN(C)/N=N/c1nc[nH]c1C(N)=O`, the Potency result in [1], in assay [2], in assay [3], in assay [4], in [5] and in assay [6] was “inactive” each time. Also, the Potency entry in [7], in assay [8], in [9], in assay [10], in assay [11] and in assay [12] was “inactive” throughout. Also, the Potency result in assay [13], in [14], in assay [15], in assay [16], in assay [18] and in assay [19] was “inactive” in each case. The outcome in assay [17] was inactive.
For the compound `C=CCOC(=O)C(=C)C`, the Potency result in [1], in assay [2], in assay [3], in assay [4], in [5] and in [6] was “inactive” throughout. Further, the Potency result in [8], in [9], in [10], in assay [11], in assay [12] and in assay [13] was “inactive” each time. For the same compound, the Potency entry in [14], in [15], in [16], in assay [18] and in assay [19] was “inactive” each time. Moreover, the compound was called inactive in assay [17].
On to `Nc1cc([N+](=O)[O-])ccc1C(=O)O`, for which the Potency entry in assay [1], in assay [2], in [3], in [4], in [5] and in assay [6] was “inactive” each time. Further, the Potency entry in [7], in assay [8], in assay [9], in assay [11], in assay [12] and in [13] was “inactive” each time. Also, the Potency result in [14], in assay [15], in [16], in [18] and in [19] was “inactive” throughout. In addition, in assay [17], the call was inactive.
Consider `O=S1(=O)CCCO1`, for which the Potency result in assay [1], in [2], in [3], in assay [4], in assay [5] and in [6] was “inactive” each time. For the same compound, the Potency entry in [7], in assay [8], in assay [9], in assay [10], in assay [11] and in assay [12] was “inactive” in each case. In addition, the Potency entry in assay [13], in assay [14], in [15] and in [16] was “inactive” each time. In assay [17], the result was inactive.
Regarding `CCO[Si](CCCNC(N)=O)(OCC)OCC`, the Potency entry in assay [1], in [2], in assay [3], in [4], in [5] and in [6] was “inactive” throughout. The Potency result in assay [7], in [8], in assay [9], in [10], in [11] and in assay [12] was “inactive” in each case. Moreover, the Potency entry in assay [13], in [14], in [15] and in assay [16] was “inactive” each time. Further, in [17], the compound was called inactive.
With `NCCOCCO`, the Potency result in assay [1], in [2], in [3], in assay [4], in assay [5] and in assay [6] was “inactive” in each case. Besides, the Potency entry in assay [7], in assay [11], in assay [12], in assay [13], in assay [14] and in [15] was “inactive” throughout. Moreover, the Potency result in assay [16], in assay [18] and in assay [19] was “inactive” each time. In addition, in assay [17], the compound was called inactive.
Take `CC/C=C\C/C=C\C/C=C\CCCCCCCC(=O)O`: the Potency result was “inactive and 43.3 µM (active)” in assay [1]; 24.1 µM (active) and inactive in [5]. Moreover, the Potency entry in [2], in assay [3], in assay [4], in assay [6], in assay [7] and in [8] was “inactive” throughout. Moreover, the Potency result in assay [9], in assay [10], in assay [13], in [15], in assay [16] and in [18] was “inactive” each time. The Potency result in [19] was “inactive”. In assay [17], the compound was classed as inactive.
